The panel holds about 83,000 compounds, 20% with a hit somewhere; the sample as a whole holds those more often.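 A percent growth of 40 corresponds to 60% growth inhibition; 0 means no net growth; -100 means all cells died. Active threshold: below 10.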 Activity calls are given as the source filed them.
Experiments:
Assay in all cases: NCI-60 one-dose screen, 48 h (100 = growth as untreated, 0 = no growth, -100 = all killed)
Settings in all cases: 10 µM unless noted
DU-145 prostate = test system: DU-145 prostate
MALME-3M melanoma = test system: MALME-3M melanoma
MDA-MB-231 breast = test system: MDA-MB-231 breast
RXF 393 renal = test system: RXF 393 renal
SF-268 CNS = test system: SF-268 CNS
SF-295 CNS = test system: SF-295 CNS
SF-539 CNS = test system: SF-539 CNS
UACC-257 melanoma = test system: UACC-257 melanoma
M14 melanoma = test system: M14 melanoma

Measured: growth

O=C1CC(=O)OC(c2ccc([N+](=O)[O-])cc2)O1
active: MALME-3M melanoma -36.6% | MDA-MB-231 breast -3.22% | RXF 393 renal -91% | SF-268 CNS 4.85% | SF-539 CNS -69.9% | UACC-257 melanoma -23.6% | M14 melanoma -64.4%
inactive: DU-145 prostate 13.9% | SF-295 CNS 70.3%

C=C(C)[C@@H]1CC[C@]2(C(=O)N[C@@H](Cc3ccccc3)C(=O)OC)CC[C@]3(C)[C@H](CC[C@@H]4[C@@]5(C)CCC(=O)C(C)(C)[C@@H]5CC[C@]43C)[C@@H]12
inactive: DU-145 prostate 92.7% | MALME-3M melanoma 102% | MDA-MB-231 breast 102% | RXF 393 renal 101% | SF-268 CNS 78% | SF-295 CNS 78.8% | SF-539 CNS 93.7% | UACC-257 melanoma 104% | M14 melanoma 87.8%

O=C(O)c1ccc2c(c1)C(=O)N(Cc1ccccc1)C2=O
inactive: DU-145 prostate 102% | MALME-3M melanoma 97.4% | MDA-MB-231 breast 101% | RXF 393 renal 103% | SF-268 CNS 98% | SF-295 CNS 95% | SF-539 CNS 103% | UACC-257 melanoma 74.2% | M14 melanoma 100%

Cn1c(-c2c(N)n(CCCN3CCOCC3)c3nc(C#N)c(C#N)nc23)nc2ccccc21
inactive: DU-145 prostate 75.3% | MALME-3M melanoma 48.4% | MDA-MB-231 breast 43.4% | RXF 393 renal 51.2% | SF-268 CNS 76.2% | SF-295 CNS 110% | SF-539 CNS 19.3% | UACC-257 melanoma 67.8% | M14 melanoma 74.2%

COc1cc(NCCCCCNC(C)(C)C)c2ncccc2c1
inactive: DU-145 prostate 112% | MALME-3M melanoma 107% | MDA-MB-231 breast 89.8% | RXF 393 renal 97.4% | SF-268 CNS 105% | SF-295 CNS 77.5% | SF-539 CNS 99.7% | UACC-257 melanoma 133% | M14 melanoma 104%

Cn1cc(-c2nc(-c3c[nH]c4c(Cl)nccc34)cs2)c2cc(F)ccc21
inactive: DU-145 prostate 97.4% | MALME-3M melanoma 120% | MDA-MB-231 breast 100% | RXF 393 renal 106% | SF-268 CNS 114% | SF-295 CNS 105% | SF-539 CNS 107% | UACC-257 melanoma 70.2% | M14 melanoma 99.9%

COc1ccc(/C=C/c2nc(Nc3ccc(S(=O)(=O)Nc4cc(C)on4)cc3)c3ccccc3n2)cc1
inactive: DU-145 prostate 77.3% | MALME-3M melanoma 112% | MDA-MB-231 breast 62.1% | RXF 393 renal 113% | SF-268 CNS 76.4% | SF-295 CNS 54.6% | SF-539 CNS 88.7% | UACC-257 melanoma 77.5% | M14 melanoma 39.9%

CNCCOc1nc2c3cnccc3cc(-c3cc(OC)c(OC)c(OC)c3)c2c2ccncc12
active: DU-145 prostate -13.7% | MALME-3M melanoma -80.2% | MDA-MB-231 breast -9.1% | RXF 393 renal -85.7% | SF-268 CNS -9.41% | SF-295 CNS -20.7% | SF-539 CNS -59.5% | UACC-257 melanoma -43.1% | M14 melanoma -67.8%

COc1cc(C2=NN(C(C)=O)C(c3cc(OC)c(OC)c(OC)c3)C2)ccc1O (stereo not given)
inactive: MALME-3M melanoma 49.4% | SF-268 CNS 36.2% | UACC-257 melanoma 60%
active: DU-145 prostate -1.86% | MDA-MB-231 breast 4.4% | RXF 393 renal -20.9% | SF-295 CNS -55.6% | SF-539 CNS -30.7% | M14 melanoma -28.3%

COc1ccc(-c2nc(S(=O)(=O)c3ccccc3)c(S(=O)CC(=O)N3CCC(C)CC3)o2)cc1 (stereo not given)
inactive: DU-145 prostate 42.5% | MDA-MB-231 breast 24.7% | RXF 393 renal 17.2% | SF-268 CNS 62.5% | SF-295 CNS 92.9% | SF-539 CNS 40.4% | UACC-257 melanoma 65.9% | M14 melanoma 35.1%
active: MALME-3M melanoma -16.6%

O=C1/C=C/[C@@H](O)[C@@H]2C[C@@H](O)C[C@H]2/C=C/CCC[C@H](CCc2cccc3ccccc23)O1
active: MALME-3M melanoma -17.7% | MDA-MB-231 breast -41.2% | RXF 393 renal -30.9% | SF-295 CNS 7.76% | M14 melanoma 5.14%
inactive: DU-145 prostate 19% | SF-268 CNS 16.6% | SF-539 CNS 21.7% | UACC-257 melanoma 26.1%

Nc1c(S(=O)(=O)O)cc2c3c(cccc13)C(=O)OC2=O
inactive: DU-145 prostate 140% | MALME-3M melanoma 112% | MDA-MB-231 breast 103% | RXF 393 renal 131% | SF-268 CNS 109% | SF-295 CNS 117% | SF-539 CNS 100% | UACC-257 melanoma 78.8% | M14 melanoma 102%

O=Cc1ccc(-c2cn3ccnc3c(-c3ccc4ncn(Cc5ccccc5)c4c3)n2)cc1
inactive: DU-145 prostate 75.7% | MALME-3M melanoma 113% | MDA-MB-231 breast 40.8% | RXF 393 renal 75% | SF-268 CNS 72.9% | SF-295 CNS 76.9% | SF-539 CNS 68.5% | UACC-257 melanoma 122% | M14 melanoma 77%

Cc1cccc(-c2cn3ccnc3c(-c3ccc4ncn(Cc5ccccc5)c4c3)n2)c1
inactive: DU-145 prostate 85.8% | MALME-3M melanoma 125% | MDA-MB-231 breast 71.6% | RXF 393 renal 98% | SF-268 CNS 92.8% | SF-295 CNS 85.7% | SF-539 CNS 92.7% | UACC-257 melanoma 120% | M14 melanoma 102%

COc1ccc(C(=O)c2nc3ccccc3n2CC(=O)c2ccc(Cl)cc2)cc1
inactive: DU-145 prostate 35.2% | MALME-3M melanoma 46% | MDA-MB-231 breast 35.6% | RXF 393 renal 27.8% | SF-268 CNS 41.7% | SF-295 CNS 10.2% | SF-539 CNS 16.4% | UACC-257 melanoma 37.4%
active: M14 melanoma 7.42%

COC(=O)c1ccc2c(c1)[n+](=O)c(C(C)=O)c(C(F)(F)F)n2[O-]
active: DU-145 prostate 1.28% | MALME-3M melanoma -26.4% | MDA-MB-231 breast -4.69% | RXF 393 renal -20.1% | SF-268 CNS -24.8% | SF-295 CNS -45.7% | SF-539 CNS -45.8% | UACC-257 melanoma -30.3% | M14 melanoma -23.5%

O=C1/C=C/[C@@H](O)[C@@H]2C[C@@H](O)C[C@H]2/C=C/CCC[C@H](CCc2ccc3ncccc3c2)O1
inactive: DU-145 prostate 13.5% | SF-268 CNS 15.2% | SF-539 CNS 19.2% | UACC-257 melanoma 19.3%
active: MALME-3M melanoma -17.8% | MDA-MB-231 breast -43% | RXF 393 renal -32.6% | SF-295 CNS 1.79% | M14 melanoma 6.52%

C[C@H](c1nc2ccc(N)cc2[nH]1)[C@H]1CC[C@H]2[C@@H]3CCC4=CC(=O)CC[C@]4(C)[C@H]3CC[C@]12C
inactive: DU-145 prostate 88.8% | MALME-3M melanoma 101% | MDA-MB-231 breast 91.5% | RXF 393 renal 44.6% | SF-268 CNS 82.2% | SF-295 CNS 57.1% | SF-539 CNS 53.8% | UACC-257 melanoma 96.4% | M14 melanoma 89.5%

C#Cc1cccc(NC(=O)Nc2cccc(NC(=O)CCl)c2)c1
active: MALME-3M melanoma -50.2% [8.25 µM] | MDA-MB-231 breast -61% [8.25 µM] | RXF 393 renal -48.7% [8.25 µM] | SF-268 CNS -2.2% [8.25 µM] | SF-539 CNS -95.2% [8.25 µM] | M14 melanoma 6.26% [8.25 µM]
inactive: DU-145 prostate 44.4% [8.25 µM] | SF-295 CNS 45% [8.25 µM] | UACC-257 melanoma 48.7% [8.25 µM]

CCc1c2c(nc3ccc(OCc4ccc(B(O)O)cc4)cc13)-c1cc3c(c(=O)n1C2)COC(=O)[C@]3(O)CC
inactive: MDA-MB-231 breast 28.8%
active: DU-145 prostate 9.26% | MALME-3M melanoma -7.08% | RXF 393 renal -45.5% | SF-268 CNS 7.54% | SF-295 CNS 1.47% | SF-539 CNS -7.49% | UACC-257 melanoma -12.2% | M14 melanoma 1.07%

COc1cc(C2C3=C(COC3=O)N(CCO)c3cc4c(cc32)OCO4)cc(OC)c1OC (stereo not given)
active: DU-145 prostate 5.4% | MDA-MB-231 breast -1.03% | RXF 393 renal -5.54% | SF-539 CNS -51.6% | M14 melanoma -19.6%
inactive: MALME-3M melanoma 56.3% | SF-268 CNS 41.3% | SF-295 CNS 21.4% | UACC-257 melanoma 60.8%

COc1ccc(-c2cnc3c(-c4cccc5cnccc45)cnn3c2)cc1
active: SF-539 CNS 2.09%
inactive: DU-145 prostate 69.9% | MALME-3M melanoma 45% | MDA-MB-231 breast 37.8% | RXF 393 renal 48.7% | SF-268 CNS 92.7% | SF-295 CNS 62.5% | UACC-257 melanoma 88.7% | M14 melanoma 74.5%

CCOC(=O)CC1CSC(N/N=C/c2ccc(-n3cccn3)cc2)=N1 (stereo not given)
inactive: DU-145 prostate 108% | MALME-3M melanoma 113% | MDA-MB-231 breast 101% | RXF 393 renal 105% | SF-268 CNS 103% | SF-295 CNS 107% | SF-539 CNS 107% | UACC-257 melanoma 96.2% | M14 melanoma 107%

COc1cc(-c2cc(-c3ccc(N(C)C)cc3)nc(N3CCOCC3)c2C#N)cc(OC)c1OC
active: RXF 393 renal -43.2% | SF-295 CNS -20.9% | M14 melanoma -61.5%
inactive: DU-145 prostate 52.4% | MALME-3M melanoma 31.1% | MDA-MB-231 breast 25.2% | SF-268 CNS 36% | SF-539 CNS 47.3% | UACC-257 melanoma 24.3%

CC(=O)OC[C@]12CC[C@@H](C(=O)CBr)[C@@H]1[C@H]1CC[C@@H]3[C@@]4(C)CC[C@H](OC(C)=O)C(C)(C)[C@@H]4CC[C@@]3(C)[C@]1(C)CC2
inactive: DU-145 prostate 100% | MALME-3M melanoma 89.2% | MDA-MB-231 breast 110% | RXF 393 renal 99.7% | SF-268 CNS 89.9% | SF-295 CNS 106% | SF-539 CNS 91.7% | UACC-257 melanoma 108% | M14 melanoma 87.2%

— PubChem BioAssay (NCI)
